Test results reported in the supplement of paper PMC10849652.
About 7,900 targets were measured; listed, in parts, are those with a hit and a random draw of the rest. About 0.6% of all pairs of compound and target were hits.

What was measured:
Test in all cases: log2 fold change, soluble protein after heating vs DMSO (PISA); higher = thermal stabilisation; K562 cells, 10 uM, 30 min; active = over 0.2 and 3.5 SD of the protein, either way, in both replicates (recomputed)
erlotinib = compound: C#Cc1cccc(Nc2ncnc3cc(OCCOC)c(OCCOC)cc23)c1 [erlotinib]
Outline: (§1)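 Soluble protein was quantified by TMTpro 16plex LC-MS/MS after channel sums were equalised. It was obtained as the supernatant after 21,000xg for 90 min from pooled aliquots of K562 cells (2×10^6 cells/mL, 10 μM compound, 30 min) heated for 3 min across 48°C-58°C and extracted in PBS with 0.5% NP-40 at 4°C. Thermal stability values are relative to control samples and come from duplicates. They are given as log2 fold changes.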

[1] = compound: C/C(=N\NC(=O)C1=CC(=CC=C1)S(=O)(=O)N2CCOCC2)/C3=C(C=CC(=C3)Cl)O
Outline: as §1

[2] = compound: C1=CC(=C(C=C1Cl)C2=NC3=NC=CN=C3C(=N2)NC4=CC=NC=C4)F
Outline: as §1

[3] = compound: C1=CC(=CC=C1C2=NC3=C(N2)C=C(C=C3)C(=O)N)OC4=CC=C(C=C4)Cl
Outline: as §1

[4] = compound: C1=CC2=C(C=CC(=C2)/C=C\3/C(=O)NC(=NCC4=CC=CS4)S3)N=C1
Outline: as §1

[5] = compound: C1=CC2=NC=CN=C2C=C1/C=C/3\C(=O)NC(=O)S3
Outline: as §1

[6] = compound: C1=CC=C(C=C1)C2=NC(=C(N2)C3=CC=NC=C3)C4=CC(=C(C=C4)Cl)O
Outline: as §1

[7] = compound: C1=CC=C2C(=C1)C3=NNC4=CC=CC(=C43)C2=O
Outline: as §1

[8] = compound: C1CCN(C1)C(=O)NC2=CC=CC(=C2)NC3=NC=C(C(=N3)NCCC4=CN=CN4)Br
Outline: as §1

[9] = compound: C1CN(CCC1(CC2=CC=C(C=C2)Cl)N)C3=NC=NC4=C3C=CN4
Outline: as §1

Measured: log2 fold change

NFATC2 (UniProt Q13469)
inactive: erlotinib -0.049 | [1] 0.147 | [2] -0.002 | [3] 0.012 | [4] 0.04 | [5] -0.132 | [6] 0.053 | [7] -0.109 | [8] -0.201 | [9] 0.007

MRPS9 (UniProt P82933)
inactive: erlotinib -0.057 | [1] -0.019 | [2] -0.087 | [3] 0.137 | [4] 0.019 | [5] 0.04 | [6] 0.023 | [7] 0.043 | [8] 0.002 | [9] -0.095

NA, A0A0B4J2A0
inactive: erlotinib -0.037 | [1] 0.07 | [2] 0.065 | [3] -0.009 | [4] 0.037 | [5] 0.038 | [6] 0.108 | [7] 0.026 | [8] -0.055 | [9] -0.007

MSH2 (UniProt P43246)
UniProt P43246, sequence (P43246 whole entry, looked up): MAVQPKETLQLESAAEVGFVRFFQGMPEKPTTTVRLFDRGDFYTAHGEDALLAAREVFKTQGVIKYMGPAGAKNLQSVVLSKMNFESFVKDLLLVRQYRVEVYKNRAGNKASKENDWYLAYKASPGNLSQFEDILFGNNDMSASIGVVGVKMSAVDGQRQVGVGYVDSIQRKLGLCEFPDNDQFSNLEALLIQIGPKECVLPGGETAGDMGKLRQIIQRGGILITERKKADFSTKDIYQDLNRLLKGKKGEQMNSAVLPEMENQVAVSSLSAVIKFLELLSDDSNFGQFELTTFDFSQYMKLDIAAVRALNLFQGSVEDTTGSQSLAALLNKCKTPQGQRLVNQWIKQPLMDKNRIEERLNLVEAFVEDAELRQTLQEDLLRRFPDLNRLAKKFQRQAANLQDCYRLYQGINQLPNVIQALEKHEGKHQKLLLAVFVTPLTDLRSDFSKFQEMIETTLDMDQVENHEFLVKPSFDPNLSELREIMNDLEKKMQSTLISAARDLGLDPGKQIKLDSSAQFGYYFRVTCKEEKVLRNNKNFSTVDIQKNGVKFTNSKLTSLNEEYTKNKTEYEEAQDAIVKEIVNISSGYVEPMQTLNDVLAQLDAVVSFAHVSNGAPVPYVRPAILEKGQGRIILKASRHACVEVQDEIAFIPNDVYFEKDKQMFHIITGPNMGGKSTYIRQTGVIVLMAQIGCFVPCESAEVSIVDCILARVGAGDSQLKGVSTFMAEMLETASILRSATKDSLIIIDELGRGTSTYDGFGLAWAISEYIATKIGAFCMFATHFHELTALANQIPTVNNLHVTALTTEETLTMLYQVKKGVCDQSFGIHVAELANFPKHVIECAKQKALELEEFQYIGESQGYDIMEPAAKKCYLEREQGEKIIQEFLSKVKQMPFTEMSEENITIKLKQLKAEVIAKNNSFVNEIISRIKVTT
inactive: erlotinib 0.038 | [1] 0.109 | [2] 0.066 | [3] -0.004 | [4] 0.037 | [5] 0.025 | [6] -0.016 | [7] 0.035 | [8] -0.064 | [9] -0.059

NOP58 (UniProt Q9Y2X3)
inactive: erlotinib -0.013 | [1] 0.001 | [2] -0.332 | [3] -0.001 | [4] -0.043 | [5] 0.034 | [6] -0.055 | [7] -0.126 | [8] -0.156 | [9] -0.143

MYH10 isoform 3 (UniProt P35580)
inactive: erlotinib -0.002 | [1] 0.043 | [2] 0.089 | [3] -0.032 | [4] 0.006 | [5] 0.01 | [6] 0.034 | [7] 0.021 | [8] 0.015 | [9] -0.024

MITD1 (UniProt Q8WV92)
UniProt Q8WV92, sequence (Q8WV92 whole entry, looked up): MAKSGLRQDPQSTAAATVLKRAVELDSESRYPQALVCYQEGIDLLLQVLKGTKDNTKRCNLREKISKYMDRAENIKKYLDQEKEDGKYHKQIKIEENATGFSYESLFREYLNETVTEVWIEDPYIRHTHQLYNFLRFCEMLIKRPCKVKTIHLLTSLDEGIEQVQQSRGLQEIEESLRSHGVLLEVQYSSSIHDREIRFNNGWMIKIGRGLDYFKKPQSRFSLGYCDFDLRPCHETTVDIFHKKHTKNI
inactive: erlotinib 0.011 | [1] -0.009 | [2] 0.148 | [3] 0.037 | [4] 0.044 | [5] 0.036 | [6] -0.015 | [7] 0.101 | [8] 0.03 | [9] -0.024

NKTR (UniProt P30414)
inactive: erlotinib 0.597 | [3] 0.028 | [5] -0.149

MYLK (UniProt Q15746)
inactive: erlotinib 0.25 | [3] -0.146 | [5] -0.005 | [6] 0.291 | [8] 0.008 | [9] -0.066

ORC3 (UniProt Q9UBD5)
inactive: [1] 0.097 | [4] -0.104 | [7] 0.105

NCBP2AS2 (UniProt Q69YL0)
UniProt Q69YL0, sequence (Q69YL0 whole entry, looked up): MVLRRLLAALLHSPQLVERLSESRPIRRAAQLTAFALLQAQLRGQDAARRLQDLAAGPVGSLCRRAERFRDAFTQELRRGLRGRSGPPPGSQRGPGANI
inactive: erlotinib 0.033 | [1] 0.104 | [3] 0.054 | [4] 0 | [5] 0.106 | [6] -0.029 | [7] 0.148 | [8] 0.048 | [9] 0.113

NA (UniProt B2RBV5)
inactive: [2] -0.068 | [5] -0.015

MPHOSPH8 isoform 2 (UniProt Q99549)
UniProt Q99549, sequence (Q99549 whole entry, looked up): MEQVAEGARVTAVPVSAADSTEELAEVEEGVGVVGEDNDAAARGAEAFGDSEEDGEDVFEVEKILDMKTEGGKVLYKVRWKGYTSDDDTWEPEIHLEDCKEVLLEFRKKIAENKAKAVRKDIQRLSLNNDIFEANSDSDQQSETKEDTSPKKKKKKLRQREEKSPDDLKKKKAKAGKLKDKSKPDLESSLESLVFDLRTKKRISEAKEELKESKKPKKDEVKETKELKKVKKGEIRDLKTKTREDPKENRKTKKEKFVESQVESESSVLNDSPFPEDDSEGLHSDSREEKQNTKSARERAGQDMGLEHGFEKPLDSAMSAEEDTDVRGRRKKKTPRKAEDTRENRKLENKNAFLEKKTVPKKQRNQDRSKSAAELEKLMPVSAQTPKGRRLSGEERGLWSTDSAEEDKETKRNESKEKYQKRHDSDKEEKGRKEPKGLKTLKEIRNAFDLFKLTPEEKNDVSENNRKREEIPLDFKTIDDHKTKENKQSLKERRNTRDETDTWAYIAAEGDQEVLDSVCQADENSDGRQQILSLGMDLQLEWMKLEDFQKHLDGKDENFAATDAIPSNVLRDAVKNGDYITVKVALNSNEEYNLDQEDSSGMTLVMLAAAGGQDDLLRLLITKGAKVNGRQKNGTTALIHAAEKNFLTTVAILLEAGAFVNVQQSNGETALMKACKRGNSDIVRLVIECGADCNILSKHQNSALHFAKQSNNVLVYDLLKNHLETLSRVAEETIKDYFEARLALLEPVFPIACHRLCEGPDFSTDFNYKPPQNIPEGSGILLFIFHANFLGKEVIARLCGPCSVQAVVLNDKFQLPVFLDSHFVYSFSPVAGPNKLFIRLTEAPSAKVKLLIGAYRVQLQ
inactive: [1] 0.033 | [2] 0.24 | [4] -0.044 | [6] -0.055 | [7] -0.086 | [8] -0.02 | [9] -0.065

MRM2 (UniProt Q9UI43)
inactive: erlotinib 0.023 | [1] 0.182 | [3] 0.031 | [4] 0.185 | [7] 0.121 | [8] -0.017 | [9] -0.002

MMADHC (UniProt Q9H3L0)
inactive: erlotinib 0.088 | [1] -0.002 | [3] -0.034 | [4] -0.031 | [5] -0.105 | [6] -0.039 | [7] 0.073 | [8] 0.014 | [9] 0.083

NEU3 isoform 2 (UniProt Q9UQ49)
inactive: erlotinib 0.164 | [3] 0

NIPSNAP3B (UniProt Q9BS92)
UniProt Q9BS92, sequence (Q9BS92 whole entry, looked up): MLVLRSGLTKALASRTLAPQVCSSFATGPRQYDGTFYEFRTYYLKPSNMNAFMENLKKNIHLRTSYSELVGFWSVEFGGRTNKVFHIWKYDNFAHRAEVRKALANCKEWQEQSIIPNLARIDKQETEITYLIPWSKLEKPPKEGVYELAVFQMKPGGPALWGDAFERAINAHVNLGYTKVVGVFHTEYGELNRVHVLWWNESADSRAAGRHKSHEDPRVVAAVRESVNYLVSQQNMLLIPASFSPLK
inactive: erlotinib -0.061 | [1] -0.014 | [3] -0.071 | [4] -0.159 | [5] 0.031 | [7] 0.007 | [8] 0.008 | [9] 0.051

NA, A0A494C071
inactive: [1] 0 | [2] 0.197 | [4] -0.005 | [5] 0.079 | [7] -0.018 | [8] 0.136 | [9] 0.114

MSANTD2 (UniProt Q6P1R3)
UniProt Q6P1R3, sequence (Q6P1R3 whole entry, looked up): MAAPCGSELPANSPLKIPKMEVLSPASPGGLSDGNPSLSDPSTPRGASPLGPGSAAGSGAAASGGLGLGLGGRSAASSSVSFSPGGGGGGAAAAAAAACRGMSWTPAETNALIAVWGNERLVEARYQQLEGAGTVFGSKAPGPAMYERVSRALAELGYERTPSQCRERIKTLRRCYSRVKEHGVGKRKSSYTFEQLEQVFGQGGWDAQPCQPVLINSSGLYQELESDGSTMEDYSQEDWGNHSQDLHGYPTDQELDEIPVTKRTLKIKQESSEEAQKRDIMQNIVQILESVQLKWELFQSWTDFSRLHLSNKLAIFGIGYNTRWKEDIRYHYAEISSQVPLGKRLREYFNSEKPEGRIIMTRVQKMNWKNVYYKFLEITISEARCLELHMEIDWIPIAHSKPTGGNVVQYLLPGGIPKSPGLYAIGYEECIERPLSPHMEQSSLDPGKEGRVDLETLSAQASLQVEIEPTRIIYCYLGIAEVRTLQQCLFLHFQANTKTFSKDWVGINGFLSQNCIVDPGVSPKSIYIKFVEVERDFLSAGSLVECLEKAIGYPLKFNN
inactive: [2] 0.012 | [8] -0.081 | [9] -0.052

NPC1L1 (UniProt Q9UHC9)
inactive: [1] 0.006 | [4] 0.073 | [5] 0.143 | [7] -0.02 | [8] 0 | [9] -0.033

NIPSNAP2 (UniProt C9J7B1)
inactive: [1] -0.171 | [4] -0.16 | [5] 0.057 | [7] -0.138

NUDT6 (UniProt P53370)
inactive: erlotinib -0.022 | [2] 0.155 | [3] 0.103 | [6] -0.12 | [8] 0.121 | [9] 0.35

PAFAH2 (UniProt Q99487)
inactive: erlotinib -0.004 | [1] 0.138 | [3] -0.018 | [4] -0.144 | [5] -0.02 | [6] -0.008 | [7] 0.011 | [8] -0.017 | [9] 0.08

OVCA2 (UniProt Q8WZ82)
inactive: [1] 0.23 | [4] 0.108 | [5] 0.268 | [6] -0.044 | [7] -0.131

NUDT7 (UniProt P0C024)
inactive: erlotinib -0.246 | [2] -0.282 | [3] 0.148 | [5] -0.066 | [6] -0.118 | [8] 0.158 | [9] -0.024

NOS1AP (UniProt O75052)
active: [9] 1.09
inactive: erlotinib 0.134 | [2] 0.517 | [3] -0.006 | [5] -0.02 | [6] -0.248 | [8] -0.208

MITF (UniProt O75030)
inactive: erlotinib -0.021 | [1] -0.015 | [3] 0.041 | [4] -0.011 | [7] 0.047

NA, A0A2R8Y3M9
inactive: [1] -0.335 | [4] 0.355 | [5] 0.132 | [6] -0.072 | [7] -0.137

NAP1L1 (UniProt B7Z9C2)
inactive: erlotinib 1.01 | [1] 0.122 | [3] -0.051 | [4] 0.156 | [5] 0.175 | [7] -0.178

NA, A0A1W2PSA9
inactive: [1] -0.065 | [4] -0.111 | [6] -0.008 | [7] -0.104 | [8] 0.101 | [9] -0.086

MYSM1 (UniProt Q5VVJ2)
inactive: [5] 0.173 | [6] 0.37

NDUFA7 (UniProt M0R0N0)
inactive: erlotinib 0.101 | [3] -0.051 | [5] 0.015

MON1A (UniProt Q86VX9)
inactive: erlotinib -0.119 | [2] 0.022 | [3] 0 | [5] -0.262 | [6] -0.017 | [8] 0 | [9] 0.135

MOB2 isoform 3 (UniProt Q70IA6)
UniProt Q70IA6, sequence (Q70IA6 whole entry, looked up): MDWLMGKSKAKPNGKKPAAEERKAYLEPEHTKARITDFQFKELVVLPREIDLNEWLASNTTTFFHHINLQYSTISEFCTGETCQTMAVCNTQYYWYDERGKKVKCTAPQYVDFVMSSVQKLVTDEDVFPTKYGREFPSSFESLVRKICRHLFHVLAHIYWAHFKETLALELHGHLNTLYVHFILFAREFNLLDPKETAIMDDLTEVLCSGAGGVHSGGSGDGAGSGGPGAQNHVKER
inactive: erlotinib 0.029 | [2] -0.077 | [3] -0.001 | [5] 0.06 | [6] 0.025 | [8] 0.135 | [9] -0.22

OAF (UniProt Q86UD1)
UniProt Q86UD1, sequence (Q86UD1 whole entry, looked up): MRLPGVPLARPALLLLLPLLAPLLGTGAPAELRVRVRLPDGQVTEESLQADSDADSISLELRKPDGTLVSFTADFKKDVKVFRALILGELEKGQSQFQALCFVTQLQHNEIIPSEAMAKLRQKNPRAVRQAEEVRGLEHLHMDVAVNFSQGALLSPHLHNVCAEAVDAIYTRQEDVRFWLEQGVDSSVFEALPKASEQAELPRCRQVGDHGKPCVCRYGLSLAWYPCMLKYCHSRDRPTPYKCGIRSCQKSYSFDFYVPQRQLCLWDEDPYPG
inactive: erlotinib -0.115 | [3] 0.05 | [6] -0.174

NCOA5 (UniProt Q9HCD5)
inactive: erlotinib -0.057 | [3] 0.156 | [6] -0.094

NA (UniProt J3KR12)
inactive: [2] -0.073 | [5] 0.254 | [6] 0.075

OXR1 isoform 2 (UniProt Q8N573)
UniProt Q8N573, sequence (Q8N573 whole entry, looked up): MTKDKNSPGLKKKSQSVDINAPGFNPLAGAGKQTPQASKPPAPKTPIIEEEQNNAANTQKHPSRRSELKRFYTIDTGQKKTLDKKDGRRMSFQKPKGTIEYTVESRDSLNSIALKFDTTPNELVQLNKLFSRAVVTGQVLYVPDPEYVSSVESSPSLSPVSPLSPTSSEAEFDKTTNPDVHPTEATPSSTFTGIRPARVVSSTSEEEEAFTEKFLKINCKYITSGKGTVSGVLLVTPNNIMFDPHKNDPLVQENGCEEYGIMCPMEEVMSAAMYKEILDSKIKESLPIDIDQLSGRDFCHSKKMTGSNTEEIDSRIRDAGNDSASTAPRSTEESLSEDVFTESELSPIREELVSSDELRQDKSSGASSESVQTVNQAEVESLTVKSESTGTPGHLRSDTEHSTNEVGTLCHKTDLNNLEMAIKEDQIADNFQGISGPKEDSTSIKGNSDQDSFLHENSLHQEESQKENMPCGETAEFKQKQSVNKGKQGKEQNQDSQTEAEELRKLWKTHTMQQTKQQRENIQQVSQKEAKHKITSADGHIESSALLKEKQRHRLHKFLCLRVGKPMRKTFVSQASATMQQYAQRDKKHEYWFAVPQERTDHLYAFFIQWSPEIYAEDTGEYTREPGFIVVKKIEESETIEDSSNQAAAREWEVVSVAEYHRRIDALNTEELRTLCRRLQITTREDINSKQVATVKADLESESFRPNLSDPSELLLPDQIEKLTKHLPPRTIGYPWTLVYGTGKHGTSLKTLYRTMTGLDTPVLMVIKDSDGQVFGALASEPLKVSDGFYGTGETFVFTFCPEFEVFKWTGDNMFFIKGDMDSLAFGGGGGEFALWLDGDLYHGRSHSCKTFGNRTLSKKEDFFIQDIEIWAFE
inactive: [1] 0.137 | [2] -0.362 | [4] -0.034 | [6] -0.056 | [7] 0.068 | [8] 0.02 | [9] -0.022

MLH1 (UniProt P40692)
inactive: [1] 0.027 | [2] 0.077 | [4] -0.038 | [5] 0.096 | [7] 0.053 | [8] -0.165 | [9] 0.039

NOLC1 isoform 3 (UniProt Q14978)
inactive: erlotinib 0.002 | [3] 0.183

MXRA7 isoform 3 (UniProt P84157)
inactive: [6] -0.08

MTHFD1, A0A384N5Y3
inactive: [1] 0.056 | [2] 0.081 | [4] 0.146 | [5] -0.06 | [6] 0.036 | [7] 0.01 | [8] -0.004 | [9] 0.033

MT-ND2 (UniProt P03891)
UniProt P03891, sequence (P03891 whole entry, looked up): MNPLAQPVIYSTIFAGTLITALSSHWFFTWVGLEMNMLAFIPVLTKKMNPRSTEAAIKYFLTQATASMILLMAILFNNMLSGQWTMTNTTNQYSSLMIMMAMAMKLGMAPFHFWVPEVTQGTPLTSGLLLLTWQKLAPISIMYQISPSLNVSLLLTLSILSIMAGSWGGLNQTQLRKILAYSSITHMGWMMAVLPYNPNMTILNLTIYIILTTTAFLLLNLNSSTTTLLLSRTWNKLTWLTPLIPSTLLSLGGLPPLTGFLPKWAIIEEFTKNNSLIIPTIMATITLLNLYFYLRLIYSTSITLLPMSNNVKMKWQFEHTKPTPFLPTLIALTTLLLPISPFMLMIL
inactive: erlotinib -0.067 | [1] -0.063 | [3] 0.062 | [4] -0.108 | [5] 0.104 | [6] 0.116 | [7] 0.044 | [8] -0.016 | [9] -0.093

MYH16 (UniProt Q9H6N6)
inactive: erlotinib -0.044 | [1] 0.102 | [3] 0.049 | [4] -0.21 | [5] 0.284 | [7] 0.044 | [8] -0.089 | [9] -0.082

P4HA2 (UniProt O15460)
inactive: erlotinib -0.075 | [3] 0.034 | [5] -0.025 | [6] -0.02 | [8] -0.016 | [9] -0.035
active: [2] -0.548

MOB3B (UniProt Q86TA1)
UniProt Q86TA1, sequence (Q86TA1 whole entry, looked up): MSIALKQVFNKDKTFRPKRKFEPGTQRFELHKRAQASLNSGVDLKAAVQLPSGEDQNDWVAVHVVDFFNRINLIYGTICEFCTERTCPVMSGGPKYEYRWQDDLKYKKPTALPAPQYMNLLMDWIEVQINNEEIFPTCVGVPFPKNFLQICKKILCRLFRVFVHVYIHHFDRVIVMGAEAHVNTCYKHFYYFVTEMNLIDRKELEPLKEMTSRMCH
inactive: erlotinib -0.305 | [1] 0.302 | [3] -0.271 | [4] 0.24 | [5] -0.056 | [7] -0.092 | [8] -0.186 | [9] 0.059
